Results on seven molecules are retold here after PubChem BioAssay (Tox21).

Several values for one entry are separate records, joined by “and”; a condition that tells them apart may be missing. Equal entries are not always repeated. Records with an inconclusive call do not appear. Activity calls are given as the source filed them. Unless noted, calls follow the shape of the dose curve; as a rule, active = well fitted curve in the direction sought with a large enough effect in the repeat runs; inconclusive = weak or mixed curves; inactive = no such curve, though single readings can be large; an effect the other way counts as inactive or inconclusive.

Assay [1] can be described thus: qHTS assay to identify small molecule antagonists of the sonic hedgehog signaling (Shh) pathway (AID 1259369; calls by dose curve; also: nearly all actives have a fitted effect of over 45% in size; also: potency is read from the fitted curve at half-maximal effect). In short, it runs like this:
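Gli1 transcriptional reporter (firefly Luc) in NIH/3T3 background, conditioned-medium activated. 24hr exposure, luminescence endpoint.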

In assay [2] the target is Estrogen receptor beta (Homo sapiens) (UniProt Q92731). Kind of assay: qHTS assay to identify small molecule agonists of the estrogen receptor beta (ER-beta) signaling pathway (AID 1259377; active = well fitted activation curve with a large enough effect in the signal ratio in the repeat runs, not every such curve was filed as active; the % refers to the signal ratio). In a few lines:
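Screening used GripTite ER-beta-UAS-bla cells held in 2% charcoal-stripped FBS medium. After overnight (16 hr) compound incubation at 37C, beta-lactamase activity was detected with a FRET substrate by fluorescence.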
(qHTS replaces the single test concentration by a dilution series.)

The nature of assay [3]: qHTS assay to identify small molecule agonists of the androgen receptor (AR) signaling pathway in the presence of an antagonist - cell viability counter screen (AID 1259379). Also: nearly all actives have a fitted effect of over 25% in size. Also: potency is read from the fitted curve at half-maximal effect. In short, it runs like this:
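Counter screen for cell viability run in parallel with the AR agonist-mode luciferase assay. MDA-kb2 cells were co-treated with nilutamide (3.0uM final) and compounds, then incubated 16 hr at 37C, and CellTiter-Fluor fluorescence was measured.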

Assay [4] in a line: qHTS assay to identify small molecule agonists of the estrogen receptor beta (ER-beta) signaling pathway - cell viability counter screen (AID 1259380). Also: nearly all actives have a fitted effect of over 30% in size. Also: potency is read from the fitted curve at half-maximal effect. In a few lines: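 In this qHTS counter screen, HEK293T cells carrying an ER-beta/UAS beta-lactamase reporter, grown in 2% charcoal-stripped FBS, received compound for 16 hr; ATP-based CellTiter-Glo luminescence was then read after 30 min at room temperature.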

Assay [5] addresses Estrogen receptor (Homo sapiens) (UniProt P03372). Kind of assay: qHTS assay to identify small molecule agonists of the estrogen receptor alpha (ER-alpha) signaling pathway in the presence of an antagonist (AID 1259383; calls by dose curve; also: top concentration of the series differs between compounds; nearly all actives have a fitted effect of over 15% in size). In a few lines:
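ER-alpha agonism measured under antagonist challenge: 10.0nM ICI-182,780 (final) plus compound, 15 concentrations, 22hr, VM7Luc4E2 ERE-luciferase cells. Read by luminescence.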

Assay [6] is described as follows: qHTS assay to identify small molecule agonists of the estrogen receptor alpha (ER-alpha) signaling pathway in the presence of an antagonist - cell viability counter screen (AID 1259386).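 Also: cells exposed to compounds for 22 h at 37 °C before the viability read; nearly all actives have a fitted effect of over 30% in size.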 Also: potency is read from the fitted curve at half-maximal effect. In short, it runs like this:
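Steps: 5-day stripped-FBS culture; seed and incubate 24hr; add ICI-182,780 (10.0nM final); pin 15-point compound titration; incubate 22hr at 37C; add CellTiter-Fluor at 21hr; read fluorescence.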

A short description of assay [7]: qHTS assay to identify small molecule antagonists of the progesterone receptor (PR) signaling pathway - cell viability counter screen (AID 1346798). Also: nearly all actives have a fitted effect of over 50% in size. Also: potency is read from the fitted curve at half-maximal effect. In a few lines:
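Measures cytotoxicity in parallel with the PR antagonist reporter read: HEK293T PR-UAS-bla cells get compound and R5020 for 16 hr, and remaining viable cells are quantified by CellTiter-Glo luminescence.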

Assay [8] is described as follows: qHTS assay to identify small molecule agonists of the progesterone receptor (PR) signaling pathway - cell viability counter screen (AID 1346799; calls by dose curve; also: nearly all actives have a fitted effect of over 45% in size; also: potency is read from the fitted curve at half-maximal effect). In short, it runs like this: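 Using the same plates as the PR reporter screen, HEK293T PR-UAS-bla cells received compounds for 16 hr at 37C and were then lysed with CellTiter-Glo; luminescence was read 30 min later at room temperature.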

Assay [9] can be described thus: qHTS assay to identify small molecule antagonists of the TGF-beta/Smad signaling pathway - cell viability counter screen (AID 1346824). Also: nearly all actives have a fitted effect of over 50% in size. Also: potency is read from the fitted curve at half-maximal effect. In a few lines: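 Cytotoxicity counter-screen run in the same wells as the beta-lactamase Smad reporter read: CellTiter-Glo luminescence after 30 min at room temperature. HEK 293T SBE-bla cells had 5 hr compound exposure at 37 C with TGF-beta1 (0.25 ng/mL stock).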

The nature of assay [10]: qHTS assay to identify small molecule agonists of the TGF-beta/Smad signaling pathway - cell viability counter screen (AID 1346829). Also: top concentration of the series differs between compounds; nearly all actives have a fitted effect of over 45% in size. In a few lines: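 CellTiter-Glo luminescence readout; SBE-bla HEK 293T cells, overnight plating, compound 5 hr at 37 C/5% CO2, then bla substrate 2 hr RT, then CellTiter-Glo 30 min RT.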
Assay [11] can be described thus: qHTS assay to identify small molecule agonists of the TGF-beta/Smad signaling pathway (AID 1346859; active = well fitted activation curve with a large enough effect in the signal ratio in the repeat runs, not every such curve was filed as active; the % refers to the signal ratio; also: series mostly up to about 77 µM). In a few lines: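 Beta-lactamase reporter activity downstream of Smad binding elements was measured in stably transfected HEK 293T cells; compounds were incubated for 5 hr, substrate for 2 hr at room temperature.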
For assay [12], the target named is Thyrotropin-releasing hormone receptor (Homo sapiens) (UniProt P34981). Kind of assay: qHTS assay to identify small molecule antagonists of the thyrotropin-releasing hormone receptor (TRHR) signaling pathway (AID 1346877; active = well fitted inhibition curve with a large enough effect in the repeat runs, not every such curve was filed as active; also: series mostly up to about 51 µM). In a few lines: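 Human TRHR in HEK293 cells; inhibition of the intracellular calcium rise triggered by 1 nM TRH was followed by fluorescence over 3 min. Compounds were run at 15 concentrations, three replicates each.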

Assay [13] has the same target. Kind of assay: qHTS assay to identify small molecule agonists of the thyrotropin-releasing hormone receptor (TRHR) signaling pathway (AID 1346891; calls by dose curve;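 also: HEK293 cells expressing TRHR with calcium dye readout; series mostly up to about 58 µM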). In short, it runs like this: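 Overnight-plated (18 h, 37 °C, 5% CO2) TRHR-Hek293 cells; 2 h calcium dye at 37 °C; compound in DMSO; 3-min kinetic fluorescence read.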
A short description of assay [14]: qHTS assay to identify small molecule antagonists of the estrogen receptor beta (ER-beta) signaling pathway - cell viability counter screen (AID 1259382). Also: nearly all actives have a fitted effect of over 55% in size. Also: potency is read from the fitted curve at half-maximal effect. In a few lines: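 HEK293T ER-beta-UAS-bla, 2% charcoal-stripped FBS; compounds + 1nM E2 16 hr 37C; CellTiter-Glo luminescence, 30 min RT.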
The nature of assay [15]: qHTS assay to identify small molecule agonists or antagonists of the thyroid stimulating hormone receptor (TSHR) signaling pathway - wild type cell line counter screen (AID 1259384; calls by dose curve). In short, it runs like this:
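Counter screen in untransfected Hek293: compounds (15-point titration, triplicate) plus phosphodiesterase inhibitor Ro20-1724 added after 18 h plating; 30 min RT. Intracellular cAMP via competitive d2/cryptate immunoassay, 1 h incubation.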

The target of assay [16] is Thyrotropin receptor (Homo sapiens) (UniProt P16473). Kind of assay: qHTS assay to identify small molecule antagonists of the thyroid stimulating hormone receptor (TSHR) signaling pathway (AID 1259385; calls by dose curve; also: nearly all actives have a fitted effect of over 20% in size; also: potency is read from the fitted curve at half-maximal effect). In short, it runs like this:
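Antagonist mode: compound-treated TSHR-expressing HEK293 cells were stimulated with 1.5 ng/mL TSH (final) in presence of Ro20-1724 for 30 min at RT. HTRF cAMP detection after 1 h; each compound tested at 15 concentrations, triplicate.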

The target of assay [17] is Progesterone receptor (Homo sapiens) (UniProt P06401). Briefly: qHTS assay to identify small molecule antagonists of the progesterone receptor (PR) signaling pathway (AID 1346795; active = well fitted inhibition curve with a large enough effect in the signal ratio in the repeat runs, not every such curve was filed as active; the % refers to the signal ratio; also: potency is read from the fitted curve at half-maximal effect). In short, it runs like this: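 Screening used a GripTite HEK293T line with PR-responsive UAS-beta-lactamase. Cells were challenged with compound in the presence of 1 nM R5020 final for 16 hr at 37C; B/G FRET substrate, 2 hr room temperature, fluorescence.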

Assay [18] addresses Androgen receptor (Homo sapiens) (UniProt P10275). Briefly: qHTS assay to identify small molecule agonists of the androgen receptor (AR) signaling pathway in the presence of an antagonist (AID 1259381; calls by dose curve; also: nearly all actives have a fitted effect of over 15% in size). In short, it runs like this: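 AR antagonist background: nilutamide 3.0uM final. Cell line: MDA-kb2, MMTV-driven luciferase, responsive to both AR and GR. Exposure 16hr, 37C, no CO2; ONE-Glo luminescence.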

Assay [19] addresses Progesterone receptor (Homo sapiens) (UniProt P06401). Briefly: qHTS assay to identify small molecule agonists of the progesterone receptor (PR) signaling pathway (AID 1346784; calls by dose curve; also: nearly all actives have a fitted effect of over 30% in size). In a few lines: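 Seed PR-UAS-bla HEK 293T cells (2% charcoal-stripped FBS), incubate 6 hr at 37C; add compounds in DMSO, 16 hr at 37C; add LiveBLAzer B/G substrate, 2 hr RT; read fluorescence intensity.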

Estrogen receptor beta (Homo sapiens), sequence (Q92731 whole entry, looked up): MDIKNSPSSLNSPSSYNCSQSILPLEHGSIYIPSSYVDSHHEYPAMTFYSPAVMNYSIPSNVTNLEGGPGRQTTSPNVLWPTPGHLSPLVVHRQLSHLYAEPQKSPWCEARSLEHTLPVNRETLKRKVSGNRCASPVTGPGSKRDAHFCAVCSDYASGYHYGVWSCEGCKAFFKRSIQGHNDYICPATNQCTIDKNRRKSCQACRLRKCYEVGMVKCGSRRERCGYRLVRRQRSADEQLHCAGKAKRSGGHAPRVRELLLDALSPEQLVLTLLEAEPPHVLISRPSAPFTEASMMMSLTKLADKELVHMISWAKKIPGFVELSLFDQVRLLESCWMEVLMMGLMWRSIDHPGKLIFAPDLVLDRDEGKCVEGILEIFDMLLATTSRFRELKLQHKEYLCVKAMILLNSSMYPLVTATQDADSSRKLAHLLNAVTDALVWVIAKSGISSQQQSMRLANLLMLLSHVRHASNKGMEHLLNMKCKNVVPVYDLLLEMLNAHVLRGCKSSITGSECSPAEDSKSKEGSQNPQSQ
Thyrotropin-releasing hormone receptor (Homo sapiens), sequence (P34981 whole entry, looked up): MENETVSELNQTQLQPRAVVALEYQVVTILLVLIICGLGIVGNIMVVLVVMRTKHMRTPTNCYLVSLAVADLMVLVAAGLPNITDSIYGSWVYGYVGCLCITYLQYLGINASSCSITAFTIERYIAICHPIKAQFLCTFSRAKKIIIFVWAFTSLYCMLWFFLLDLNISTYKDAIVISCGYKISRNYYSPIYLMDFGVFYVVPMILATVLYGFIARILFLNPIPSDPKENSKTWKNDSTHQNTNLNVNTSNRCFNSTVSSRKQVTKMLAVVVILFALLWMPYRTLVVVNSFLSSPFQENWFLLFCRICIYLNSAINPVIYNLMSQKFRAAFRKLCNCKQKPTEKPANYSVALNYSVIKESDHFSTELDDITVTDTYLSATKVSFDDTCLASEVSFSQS
Progesterone receptor (Homo sapiens), sequence (P06401 whole entry, looked up): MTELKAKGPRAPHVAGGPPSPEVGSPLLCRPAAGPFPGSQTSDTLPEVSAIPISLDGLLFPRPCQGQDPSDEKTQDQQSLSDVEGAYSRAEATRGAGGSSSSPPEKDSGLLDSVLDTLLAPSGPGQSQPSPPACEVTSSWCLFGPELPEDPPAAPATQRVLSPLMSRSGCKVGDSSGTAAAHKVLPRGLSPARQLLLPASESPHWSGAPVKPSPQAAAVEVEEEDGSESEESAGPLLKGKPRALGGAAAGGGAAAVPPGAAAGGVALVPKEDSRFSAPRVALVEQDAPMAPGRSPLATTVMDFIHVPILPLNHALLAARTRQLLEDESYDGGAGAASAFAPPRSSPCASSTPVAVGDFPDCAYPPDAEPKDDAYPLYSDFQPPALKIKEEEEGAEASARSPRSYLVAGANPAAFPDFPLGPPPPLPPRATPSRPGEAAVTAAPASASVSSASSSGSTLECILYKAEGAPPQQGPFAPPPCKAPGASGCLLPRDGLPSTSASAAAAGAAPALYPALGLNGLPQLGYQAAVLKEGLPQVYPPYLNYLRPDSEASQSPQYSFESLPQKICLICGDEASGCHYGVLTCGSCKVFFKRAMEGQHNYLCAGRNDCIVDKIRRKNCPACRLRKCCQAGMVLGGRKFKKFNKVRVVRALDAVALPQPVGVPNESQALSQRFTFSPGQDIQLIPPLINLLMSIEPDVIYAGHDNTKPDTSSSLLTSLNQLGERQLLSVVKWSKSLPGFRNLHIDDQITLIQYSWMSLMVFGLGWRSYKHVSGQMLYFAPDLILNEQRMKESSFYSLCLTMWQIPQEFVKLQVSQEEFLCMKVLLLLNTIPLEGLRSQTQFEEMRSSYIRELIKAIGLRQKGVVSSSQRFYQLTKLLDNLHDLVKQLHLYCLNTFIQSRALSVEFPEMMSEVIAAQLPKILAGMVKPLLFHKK
Estrogen receptor (Homo sapiens), sequence (P03372 whole entry, looked up): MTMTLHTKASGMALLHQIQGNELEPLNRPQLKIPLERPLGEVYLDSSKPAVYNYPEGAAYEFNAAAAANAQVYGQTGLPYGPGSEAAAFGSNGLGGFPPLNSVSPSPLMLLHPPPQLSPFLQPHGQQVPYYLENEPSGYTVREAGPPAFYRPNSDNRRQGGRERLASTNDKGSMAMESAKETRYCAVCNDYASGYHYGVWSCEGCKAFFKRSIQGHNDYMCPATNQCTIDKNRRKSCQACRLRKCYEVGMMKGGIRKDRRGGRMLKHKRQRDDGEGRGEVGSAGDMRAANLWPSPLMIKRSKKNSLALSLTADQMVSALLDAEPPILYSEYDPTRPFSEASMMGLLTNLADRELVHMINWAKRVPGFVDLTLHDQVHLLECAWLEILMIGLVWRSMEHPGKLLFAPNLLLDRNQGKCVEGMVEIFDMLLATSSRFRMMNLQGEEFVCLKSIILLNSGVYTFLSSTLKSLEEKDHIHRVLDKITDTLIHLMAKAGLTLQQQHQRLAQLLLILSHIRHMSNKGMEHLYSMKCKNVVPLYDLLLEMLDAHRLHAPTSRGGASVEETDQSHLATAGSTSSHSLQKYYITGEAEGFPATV
Androgen receptor (Homo sapiens), sequence (P10275 whole entry, looked up): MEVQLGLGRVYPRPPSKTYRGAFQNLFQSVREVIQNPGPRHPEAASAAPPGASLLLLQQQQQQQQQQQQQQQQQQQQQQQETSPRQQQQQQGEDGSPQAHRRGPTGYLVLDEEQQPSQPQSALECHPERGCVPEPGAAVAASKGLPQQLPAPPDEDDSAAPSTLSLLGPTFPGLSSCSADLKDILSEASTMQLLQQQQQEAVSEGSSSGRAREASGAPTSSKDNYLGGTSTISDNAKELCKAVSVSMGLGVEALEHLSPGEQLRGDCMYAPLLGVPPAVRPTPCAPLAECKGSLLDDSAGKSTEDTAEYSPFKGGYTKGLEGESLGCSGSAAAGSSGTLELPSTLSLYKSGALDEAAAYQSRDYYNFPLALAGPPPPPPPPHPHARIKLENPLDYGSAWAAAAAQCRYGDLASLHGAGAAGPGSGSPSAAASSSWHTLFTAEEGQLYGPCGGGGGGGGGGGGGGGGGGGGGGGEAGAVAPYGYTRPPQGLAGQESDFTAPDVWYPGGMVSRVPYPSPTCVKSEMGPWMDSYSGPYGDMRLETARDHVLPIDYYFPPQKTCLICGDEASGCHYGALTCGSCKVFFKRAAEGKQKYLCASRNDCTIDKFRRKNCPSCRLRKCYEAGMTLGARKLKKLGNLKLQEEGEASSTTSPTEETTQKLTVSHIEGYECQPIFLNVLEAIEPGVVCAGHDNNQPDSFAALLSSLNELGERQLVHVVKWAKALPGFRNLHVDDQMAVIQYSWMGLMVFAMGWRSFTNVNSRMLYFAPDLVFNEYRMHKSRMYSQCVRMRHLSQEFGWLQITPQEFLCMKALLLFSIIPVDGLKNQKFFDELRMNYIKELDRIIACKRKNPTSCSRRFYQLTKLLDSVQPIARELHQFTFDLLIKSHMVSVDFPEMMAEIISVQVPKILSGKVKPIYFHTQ
Thyrotropin receptor (Homo sapiens), sequence (P16473 whole entry, looked up): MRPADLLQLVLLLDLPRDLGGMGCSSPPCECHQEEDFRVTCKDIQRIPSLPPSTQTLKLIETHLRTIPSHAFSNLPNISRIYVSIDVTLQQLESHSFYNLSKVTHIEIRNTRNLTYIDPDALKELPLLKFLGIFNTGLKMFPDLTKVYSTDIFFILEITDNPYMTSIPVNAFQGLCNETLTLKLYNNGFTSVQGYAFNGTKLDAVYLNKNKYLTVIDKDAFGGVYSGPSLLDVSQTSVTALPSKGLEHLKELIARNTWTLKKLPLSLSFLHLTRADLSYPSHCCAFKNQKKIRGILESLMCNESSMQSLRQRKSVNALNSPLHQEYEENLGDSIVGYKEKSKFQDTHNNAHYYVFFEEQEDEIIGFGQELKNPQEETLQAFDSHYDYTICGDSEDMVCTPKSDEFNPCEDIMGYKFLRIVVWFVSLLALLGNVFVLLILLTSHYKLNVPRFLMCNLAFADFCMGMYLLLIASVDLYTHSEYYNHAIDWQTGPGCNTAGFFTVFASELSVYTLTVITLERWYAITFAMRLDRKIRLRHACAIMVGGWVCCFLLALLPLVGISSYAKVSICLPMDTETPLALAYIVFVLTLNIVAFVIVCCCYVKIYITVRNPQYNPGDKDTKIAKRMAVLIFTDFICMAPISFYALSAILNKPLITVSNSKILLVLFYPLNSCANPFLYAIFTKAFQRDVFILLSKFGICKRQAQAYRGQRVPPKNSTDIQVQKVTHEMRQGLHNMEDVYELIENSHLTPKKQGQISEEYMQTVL

Regarding `CN(C)c1ccc(N=O)cc1`, the Potency is 15.4 µM (active) in assay [1]; 43.4 µM (active) and 43.3 µM (active) in [3]; 3.87 µM (active) and 15.4 µM (active) in [4]; 68.8 µM (active) and 61.1 µM (active) in assay [6]; 38.7 µM (active) and 48.6 µM (active) in assay [7]. For the same molecule, the Potency result in [2], in [5], in assay [8], in assay [9], in assay [10] and in assay [12] was “inactive” in each case. The molecule was called inactive in assay [11] and in assay [13].

For the molecule `CCSCc1ccccc1OC(=O)NC`, the Potency entry in assay [1], in [2], in assay [3], in [4], in assay [14] and in assay [5] was “inactive” each time. Further, the Potency entry in assay [16], in assay [6], in assay [17], in assay [7], in assay [8] and in assay [9] was “inactive” each time. Besides, the Potency entry in assay [10] and in [12] was “inactive” in each case. The molecule was classed as inactive in assay [15], in assay [11] and in [13].

Take `CC(=O)NNc1ccccc1`: the Potency entry in assay [1], in [2], in assay [3], in assay [18], in [6] and in [19] was “inactive” throughout. Also, the Potency result in assay [9] and in assay [10] was “inactive” each time. For the same molecule, the Potency in assay [7] was 30.4 µM (active). For the same molecule, in [11], the result was inactive.

For the molecule `O=C(N/N=C/c1ccc([N+](=O)[O-])o1)c1cc([N+](=O)[O-])cc([N+](=O)[O-])c1O`, the Potency in assay [1] was 10.6 µM (active); in assay [3], 11.9 µM (active); in [6] it was 21.1 µM (active). The Potency result in assay [2], in [4], in assay [14], in assay [16], in assay [19] and in assay [17] was “inactive” throughout. Besides, the Potency result in [7], in assay [8], in [9], in assay [10] and in assay [12] was “inactive” each time. Besides, the molecule was called inactive in assay [15], in [11] and in assay [13].

For `C[C@H]1O[C@H](OC2[C@@H](O)[C@@H](O)C(O)[C@H](O)[C@H]2O)[C@@H](N)C[C@@H]1N=C(N)C(=O)O` (some centres not stated), the Potency entry in assay [1], in assay [2], in assay [3], in assay [4], in assay [14] and in assay [5] was “inactive” each time. Besides, the Potency entry in [16], in [19], in assay [17], in [7], in assay [8] and in assay [9] was “inactive” in each case. The Potency result in assay [10] and in assay [12] was “inactive” in each case. For the same molecule, the molecule was classed as inactive in [15] and in [13].

On to `C[CH2][Hg][S]c1ccccc1C(=O)O`, for which the Potency in assay [1] is 0.686 µM (active); in assay [3], 10.9 µM (active) and 13.3 µM (active); in assay [4], 2.17 µM (active) and 5.31 µM (active); in assay [14], 2.43 µM (active) and 5.31 µM (active); in assay [16], 13.7 µM (active) and 29.8 µM (active); in [6], 13.7 µM (active) and 21.1 µM (active). Also, the Potency in [17] is 1.54 µM (active) and 3.35 µM (active); in [7] it was 2.73 µM (active) and 6.68 µM (active); in assay [8] it was 1.93 µM (active) and 6.68 µM (active); in assay [9], 43.6 µM (active) and 19 µM (active). Also, the Potency entry in assay [2], in assay [18] and in assay [10] was “inactive” in each case.

For the molecule `CC(C)(c1ccccc1)c1cc(-n2nc3ccccc3n2)c(O)c(C(C)(C)c2ccccc2)c1`, the Potency entry in assay [1], in [2], in [3], in [4], in [14] and in assay [5] was “inactive” each time. Further, the Potency result in assay [16], in [6], in assay [19], in assay [17], in [7] and in [9] was “inactive” in each case. The Potency result in [10] and in [12] was “inactive” throughout. In addition, the molecule was called inactive in assay [15] and in assay [13].
